# Experimental data from the supplement of paper PMC8728848.
# Shown is part of a subset that was picked to be rich in the strongest signals.
# B1: EUL D1A first (Oryza sativa) (protein)
# chain: MFGFGHHHNQAPAAPSDPNQIFKIFCRANENYCLTVRDSAVVLAPVNPKDEHQHWFKDMRFSTKVKDGEGMPAFALVNKATGLAVKHSLGQSHPVKLVPFNPEYEDASVLWTESKDVGKGFRCIRMVNNTRLNLDAFHGDKDHGGVRDGTTVVLWEWCKGDNQSWKILPWGPEAHSSSPGAATILEQKLISEEDLNSAVDHHHHHH
# Experiments:
# Assay in all cases: glycan array binding signal (z-score within array); higher = stronger binding
# Settings in all cases: glycan notation: IUPAC condensed, linker removed
# Fuc(a1-2)Gal(b1-3)GalNAc = target: Fuc(a1-2)Gal(b1-3)GalNAc
# Procedure, shortened: (§1)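 From the Consortium for Functional Glycomics database, 3228 arrays were curated, keeping only those whose protein sequence was available. Binding is given as a within-array Z-score averaged across arrays sharing a protein sequence and across linkers. Negative Z-scores can be read as non-binding.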
# [1] = target: Fuc(a1-2)Gal(b1-3)GalNAc(b1-3)Gal(a1-4)Gal(b1-4)Glc
# Procedure, shortened: as §1
# [2] = target: Fuc(a1-2)Gal(b1-3)GlcNAc6S
# Procedure, shortened: as §1
# Fuc(a1-2)Gal(b1-4)GlcNAc = target: Fuc(a1-2)Gal(b1-4)GlcNAc
# Procedure, shortened: as §1
# [3] = target: Fuc(a1-2)Gal(b1-4)GlcNAc(b1-3)[Fuc(a1-3)[Gal(b1-4)]GlcNAc(b1-6)]Gal(b1-4)Glc
# Procedure, shortened: as §1
# [4] = target: Fuc(a1-2)Gal(b1-4)[Fuc(a1-3)]GlcNAc(b1-3)Gal(b1-4)[Fuc(a1-3)]GlcNAc(b1-3)Gal(b1-4)[Fuc(a1-3)]GlcNAc
# Procedure, shortened: as §1
# [5] = target: Fuc(a1-2)[Gal(a1-3)]Gal(b1-3)GlcNAc
# Procedure, shortened: as §1
# [6] = target: Fuc(a1-2)[Gal(a1-3)]Gal(b1-3)GlcNAc(b1-6)GalNAc
# Procedure, shortened: as §1
# [7] = target: Fuc(a1-2)[GalNAc(a1-3)]Gal(b1-4)GlcNAc(b1-2)Man(a1-3)[Fuc(a1-2)[GalNAc(a1-3)]Gal(b1-4)GlcNAc(b1-2)Man(a1-6)]Man(b1-4)GlcNAc(b1-4)[Fuc(a1-6)]GlcNAc
# Procedure, shortened: as §1
# [8] = target: Fuc(a1-2)[GalNAc(a1-3)]Gal(b1-4)GlcNAc(b1-3)Gal(b1-4)GlcNAc
# Procedure, shortened: as §1
# [9] = target: Fuc(a1-3)[Gal(b1-4)]GlcNAc(b1-2)Man
# Procedure, shortened: as §1
# Gal(a1-2)Gal = target: Gal(a1-2)Gal
# Procedure, shortened: as §1
# [10] = target: Gal(a1-3)Gal(b1-3)GlcNAc(b1-2)Man(a1-3)[Gal(a1-3)Gal(b1-3)GlcNAc(b1-2)Man(a1-6)]Man(b1-4)GlcNAc(b1-4)GlcNAc
# Procedure, shortened: as §1
# [11] = target: Gal(a1-3)Gal(b1-4)[Fuc(a1-3)]GlcNAc
# Procedure, shortened: as §1
# [12] = target: Gal(a1-4)Gal(b1-3)GlcNAc(b1-2)Man(a1-3)[Gal(a1-4)Gal(b1-3)GlcNAc(b1-2)Man(a1-6)]Man(b1-4)GlcNAc(b1-4)GlcNAc
# Procedure, shortened: as §1
# Gal(a1-4)Gal(b1-4)Glc = target: Gal(a1-4)Gal(b1-4)Glc
# Procedure, shortened: as §1
# Gal(b1-3)GalNAc = target: Gal(b1-3)GalNAc
# Procedure, shortened: as §1
# [13] = target: Gal(b1-3)GalNAc(a1-3)[Fuc(a1-2)]Gal(b1-4)Glc
# Procedure, shortened: as §1
# [14] = target: Gal(b1-3)GalNAc(b1-3)Gal(a1-4)Gal(b1-4)Glc
# Procedure, shortened: as §1
# [15] = target: Gal(b1-3)[GlcNAc(b1-6)]GalNAc
# Procedure, shortened: as §1
# [16] = target: Gal(b1-3)[Neu5Ac(b2-6)]GalNAc
# Procedure, shortened: as §1
# [17] = target: Gal(b1-4)GlcNAc(a1-6)Gal(b1-4)GlcNAc
# Procedure, shortened: as §1
# [18] = target: Gal(b1-4)GlcNAc(b1-2)Man(a1-3)[Gal(b1-4)GlcNAc(b1-2)Man(a1-6)]Man(b1-4)GlcNAc(b1-4)GlcNAc
# Procedure, shortened: as §1
# [19] = target: Gal(b1-4)GlcNAc(b1-2)Man(a1-3)[Gal(b1-4)GlcNAc(b1-2)Man(a1-6)][GlcNAc(b1-4)]Man(b1-4)GlcNAc(b1-4)[Fuc(a1-6)]GlcNAc
# Procedure, shortened: as §1
# [20] = target: Gal(b1-4)GlcNAc(b1-2)Man(a1-6)Man(b1-4)GlcNAc(b1-4)GlcNAc
# Procedure, shortened: as §1
# [21] = target: Gal(b1-4)GlcNAc(b1-2)[Gal(b1-4)GlcNAc(b1-4)]Man(a1-3)[GlcNAc(b1-4)][Gal(b1-4)GlcNAc(b1-2)Man(a1-6)]Man(b1-4)GlcNAc(b1-4)GlcNAc
# Procedure, shortened: as §1
# [22] = target: Gal(b1-4)GlcNAc(b1-2)[Gal(b1-4)GlcNAc(b1-6)]Man(a1-6)[Gal(b1-4)GlcNAc(b1-2)Man(a1-3)]Man(b1-4)GlcNAc(b1-4)GlcNAc
# Procedure, shortened: as §1
# [23] = target: Gal(b1-4)GlcNAc(b1-3)Gal(b1-4)GlcNAc(b1-3)Gal(b1-4)GlcNAc(b1-2)[Gal(b1-4)GlcNAc(b1-3)Gal(b1-4)GlcNAc(b1-3)Gal(b1-4)GlcNAc(b1-6)]Man(a1-6)[Gal(b1-4)GlcNAc(b1-3)Gal(b1-4)GlcNAc(b1-3)Gal(b1-4)GlcNAc(b1-2)Man(a1-3)]Man(b1-4)GlcNAc(b1-4)[Fuc(a1-6)]GlcNAc
# Procedure, shortened: as §1
# [24] = target: Gal(b1-4)GlcNAc(b1-3)Gal(b1-4)[Fuc(a1-3)]GlcNAc(b1-3)Gal(b1-4)[Fuc(a1-3)]GlcNAc
# Procedure, shortened: as §1
# [25] = target: Gal(b1-4)GlcNAc(b1-6)[Gal(b1-4)GlcNAc(b1-3)]GalNAc
# Procedure, shortened: as §1
# [26] = target: GalNAc(a1-3)GalNAc(b1-3)Gal(a1-4)Gal(b1-4)Glc
# Procedure, shortened: as §1
# [27] = target: GalNAc(b1-3)Gal(a1-6)Gal(b1-4)Glc
# Procedure, shortened: as §1
# GalNAc(b1-4)GlcNAc6S = target: GalNAc(b1-4)GlcNAc6S
# Procedure, shortened: as §1
# GalNAc3S(b1-4)GlcNAc3S = target: GalNAc3S(b1-4)GlcNAc3S
# Procedure, shortened: as §1
# GalNAc4S6S(b1-4)GlcNAc = target: GalNAc4S6S(b1-4)GlcNAc
# Procedure, shortened: as §1
# [28] = target: GlcNAc(b1-2)Man(a1-3)[GlcNAc(b1-2)Man(a1-6)]Man(b1-4)GlcNAc(b1-4)[Fuc(a1-6)]GlcNAc
# Procedure, shortened: as §1
# [29] = target: GlcNAc(b1-3)Gal(b1-4)GlcNAc(b1-2)[GlcNAc(b1-3)Gal(b1-4)GlcNAc(b1-6)]Man(a1-6)[GlcNAc(b1-3)Gal(b1-4)GlcNAc(b1-2)Man(a1-3)]Man(b1-4)GlcNAc(b1-4)GlcNAc
# Procedure, shortened: as §1
# [30] = target: GlcNAc(b1-3)Gal(b1-4)GlcNAc(b1-3)Gal(b1-4)GlcNAc(b1-3)Gal(b1-4)GlcNAc(b1-3)Gal(b1-4)GlcNAc(b1-2)Man(a1-3)[GlcNAc(b1-3)Gal(b1-4)GlcNAc(b1-3)Gal(b1-4)GlcNAc(b1-3)Gal(b1-4)GlcNAc(b1-3)Gal(b1-4)GlcNAc(b1-2)Man(a1-6)]Man(b1-4)GlcNAc(b1-4)[Fuc(a1-6)]GlcNAc
# Procedure, shortened: as §1
# [31] = target: GlcNAc(b1-3)[GlcNAc(b1-6)]Gal(b1-4)GlcNAc
# Procedure, shortened: as §1
# [32] = target: GlcNAc(b1-4)GlcNAc(b1-4)GlcNAc(b1-4)GlcNAc(b1-4)GlcNAc(b1-4)GlcNAc
# Procedure, shortened: as §1
# Man(a1-2)Man(a1-3)Man = target: Man(a1-2)Man(a1-3)Man
# Procedure, shortened: as §1
# [33] = target: Neu5Ac(a2-3)Gal(b1-3)GlcNAc(b1-3)Gal(b1-3)GlcNAc
# Procedure, shortened: as §1
# [34] = target: Neu5Ac(a2-3)Gal(b1-3)[GlcNAc(b1-6)]GalNAc
# Procedure, shortened: as §1
# [35] = target: Neu5Ac(a2-3)Gal(b1-4)GlcNAc(b1-3)Gal(b1-4)GlcNAc(b1-6)[Gal(b1-3)]GalNAc
# Procedure, shortened: as §1
# [36] = target: Neu5Ac(a2-3)Gal(b1-4)GlcNAc(b1-3)Gal(b1-4)[Fuc(a1-3)]GlcNAc
# Procedure, shortened: as §1
# [37] = target: Neu5Ac(a2-3)Gal(b1-4)GlcNAc(b1-6)[Gal(b1-3)]GalNAc
# Procedure, shortened: as §1
# [38] = target: Neu5Ac(a2-3)Gal(b1-4)[Fuc(a1-3)]GlcNAc(b1-3)GalNAc
# Procedure, shortened: as §1
# [39] = target: Neu5Ac(a2-3)[Neu5Ac(a2-6)]GalNAc
# Procedure, shortened: as §1
# [40] = target: Neu5Ac(a2-6)Gal(b1-4)GlcNAc(b1-2)Man(a1-6)[Man(a1-3)]Man(b1-4)GlcNAc(b1-4)GlcNAc
# Procedure, shortened: as §1
# Neu5Gc(a2-3)Gal(b1-4)Glc = target: Neu5Gc(a2-3)Gal(b1-4)Glc
# Procedure, shortened: as §1
# [41] = target: Neu5Gc(a2-3)Gal(b1-4)GlcNAc
# Procedure, shortened: as §1
binder,measurement,setting,value
B1,glycan array binding signal (z-score),Fuc(a1-2)Gal(b1-3)GalNAc,-0.658
same,glycan array binding signal (z-score),[1],2.66
same,glycan array binding signal (z-score),[2],3.74
same,glycan array binding signal (z-score),Fuc(a1-2)Gal(b1-4)GlcNAc,-0.369
same,glycan array binding signal (z-score),[3],2.74
same,glycan array binding signal (z-score),[4],0.387
same,glycan array binding signal (z-score),[5],0.384
same,glycan array binding signal (z-score),[6],-0.959
same,glycan array binding signal (z-score),[7],0.095
same,glycan array binding signal (z-score),[8],-0.61
same,glycan array binding signal (z-score),[9],3.34
same,glycan array binding signal (z-score),Gal(a1-2)Gal,-0.848
same,glycan array binding signal (z-score),[10],3.31
same,glycan array binding signal (z-score),[11],-0.411
same,glycan array binding signal (z-score),[12],2.2
same,glycan array binding signal (z-score),Gal(a1-4)Gal(b1-4)Glc,0.4
same,glycan array binding signal (z-score),Gal(b1-3)GalNAc,-0.735
same,glycan array binding signal (z-score),[13],-1.67
same,glycan array binding signal (z-score),[14],-0.207
same,glycan array binding signal (z-score),[15],-1.03
same,glycan array binding signal (z-score),[16],-1.15
same,glycan array binding signal (z-score),[17],1.94
same,glycan array binding signal (z-score),[18],3.09
same,glycan array binding signal (z-score),[19],-1.23
same,glycan array binding signal (z-score),[20],3.03
same,glycan array binding signal (z-score),[21],-1.53
same,glycan array binding signal (z-score),[22],-1.05
same,glycan array binding signal (z-score),[23],2.45
same,glycan array binding signal (z-score),[24],-0.16
same,glycan array binding signal (z-score),[25],-0.802
same,glycan array binding signal (z-score),[26],-0.059
same,glycan array binding signal (z-score),[27],-2.32
same,glycan array binding signal (z-score),GalNAc(b1-4)GlcNAc6S,-0.411
same,glycan array binding signal (z-score),GalNAc3S(b1-4)GlcNAc3S,-0.185
same,glycan array binding signal (z-score),GalNAc4S6S(b1-4)GlcNAc,0.534
same,glycan array binding signal (z-score),[28],3.11
same,glycan array binding signal (z-score),[29],1.95
same,glycan array binding signal (z-score),[30],2.06
same,glycan array binding signal (z-score),[31],6.85
same,glycan array binding signal (z-score),[32],-0.541
same,glycan array binding signal (z-score),Man(a1-2)Man(a1-3)Man,0.615
same,glycan array binding signal (z-score),[33],0.506
same,glycan array binding signal (z-score),[34],0.405
same,glycan array binding signal (z-score),[35],0.24
same,glycan array binding signal (z-score),[36],-0.958
same,glycan array binding signal (z-score),[37],0.081
same,glycan array binding signal (z-score),[38],3.45
same,glycan array binding signal (z-score),[39],-0.451
same,glycan array binding signal (z-score),[40],-0.647
same,glycan array binding signal (z-score),Neu5Gc(a2-3)Gal(b1-4)Glc,-0.152
same,glycan array binding signal (z-score),[41],0.3
